TWEAK-Fn14 inh = inhibitors of TWEAK-Fn14 interaction signaling; TWEAK-stimulated Fn14 reporter cells, luciferase luminescence, 8 h; inhibition, % at 10 µM; hit rate 2% among 360,000; AID 1159606; in the data active = inhibition above about 50%
Peg3 prom inh = inhibitors of Peg3 promoter; HeLa PEG-Prom luciferase reporter, luminescence, overnight; inhibition, % at 20 µM; hit rate 1.7% among 360,000; AID 588405;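 active = inhibition of at least 50% at 20 µM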
KKLEB tox = counter-screen for CF NF-kB inhibitors: cytotoxicity. hit rate 0.36% among 360,000. activity change (cytotoxicity), % at 5 µM. AID 602141. KKLEB CF airway cells viability, ATPlite luminescence, overnight; hits give low values; cells stimulated with P. aeruginosa culture filtrate;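 active = corrected activity change at or below -50% at 5 µM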
CF NFkB block = inhibitors of cystic fibrosis induced NF-kB; hit rate 0.86% among 360,000; inhibition, % at 5 µM; KKLEB NF-kB-GFP reporter, PAF-induced, GFP fluorescence overnight;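 active = at least 50% inhibition at 5 µM, scaled per plate between neutral and stimulator controls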;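 also: PAF is a Pseudomonas aeruginosa culture filtrate used as stimulus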
HIF-2a block = HIF-2a inhibition | hit rate 0.72% among 360,000 | inhibition, % at 18.8 µM | AID 624352 | 786-0 RCC cells HIF-2a reporter, luciferase luminescence, overnight;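 active = inhibition of the luminescence signal of 40% or more relative to plate controls, in a single-dose primary screen at 18.75 µM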
TROY NFkB inh = blocks TROY-dependent signaling in reporter cells | hit rate 0.98% among 360,000 | inhibition, % at 10 µM | Q293 LMP1-TROYcd NF-kB luciferase reporter, 4 h;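 active = compounds whose plate-normalised and pattern-corrected inhibition of the luciferase reporter signal at the single screening dose is 50% or more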
Each line names hits and unclear results; the compound was inactive in the other large screens. An excerpt weighted towards active compounds, which were near 4% of everything screened.

NS(=O)(=O)c1ccc(N=Nc2c(-c3ccccc3)[nH]n(-c3nc(-c4ccccc4)cs3)c2=O)cc1	Peg3 prom inh 71.3
CCOC(=O)C1=C(CNCc2ccccc2Cl)NC(=O)NC1c1cccc([N+](=O)[O-])c1 (configuration not stated)	none
CC(C)COc1ccc(-c2nn(-c3ccccc3)cc2/C=C2/SC(=S)N(CC(=O)O)C2=O)cc1	TROY NFkB inh 88
CC1CCc2c(sc(NC(=O)CSc3nc(N)cc(=O)[nH]3)c2C(N)=O)C1 (configuration not stated)	TWEAK-Fn14 inh 67.2, TROY NFkB inh 52.8
COc1ccc(C(=O)n2cnc3ccccc32)cc1	TWEAK-Fn14 inh 78
Cc1ncc(CO)c2cc(C(=O)Nc3cccc(F)c3)c(=Nc3cccc(C(N)=O)c3)oc12	none
CN(c1ccc(O)cc1)c1nc(-c2ccccc2)cs1	TWEAK-Fn14 inh 55
CCCOc1ccc2c(c1)C(=NN=C(N)N)c1cc(OCCC)ccc1-2	Peg3 prom inh 90
CCc1ccc(C(=O)C(C)OC(=O)Cc2n[nH]c(=O)c3ccccc23)cc1 (configuration not stated)	none
O=C(Nc1ccn(Cc2c(F)c(F)cc(F)c2F)n1)c1ccc(COc2ccccc2Cl)cc1	none
O=C(c1ccc(S(=O)(=O)Cc2ccccc2F)c([N+](=O)[O-])c1)N1CCCCCC1	none
COC(=O)c1cc(NCc2c(F)cccc2Cl)ccc1N1CCOCC1	none
O=C(COC(=O)c1nc(Cl)c(Cl)c(Cl)c1Cl)c1ccc[nH]1	Peg3 prom inh 51, TROY NFkB inh 67
COCCNC(=O)CSC1=N/C(=C/c2ccc(Cl)c(Cl)c2)C(=O)N1c1ccccc1F	TWEAK-Fn14 inh 57
CCN(CC)CCCNc1nc2ccccc2c2[nH]c3ccc(OC)cc3c12	Peg3 prom inh 99, TROY NFkB inh 69
O=C(Nc1ccc(Oc2ccccc2)cc1)C1CCN(c2c3c(nc4ncnn24)CCC3)CC1	TWEAK-Fn14 inh 79, TROY NFkB inh 51
CCc1ccc(S(=O)(=O)/N=C2\C=C(Nc3ccc(O)cc3)C(=O)c3ccccc32)cc1	TWEAK-Fn14 inh 94, Peg3 prom inh 104, KKLEB tox -88, CF NFkB block 99, HIF-2a block 69, TROY NFkB inh 74
N=c1oc2cc(O)ccc2cc1C(=O)Nc1ccc(Br)cc1	TWEAK-Fn14 inh 72
COC(=O)c1ccc(Cl)c(NC(=O)CN(c2ccccc2)S(=O)(=O)c2ccc(OC)cc2)c1	TWEAK-Fn14 inh 60
O=C(Nc1nc2ccccc2c(=O)s1)c1ccco1	TWEAK-Fn14 inh 54
CCC(=O)c1ccc(OCC(=O)N2CCN(C(=O)c3ccccc3)CC2)cc1	none
CCOC(=O)c1sc2nc(NC(=O)C(C)(C)C)sc2c1C	TWEAK-Fn14 inh 64.6, TROY NFkB inh 68.1
Clc1ccc(-c2nc3n(n2)Cc2ccccc2-3)cc1	TWEAK-Fn14 inh 51.7
Cn1c(SCC(=O)c2ccc(F)cc2)nc2cccnc21	TWEAK-Fn14 inh 61
Nc1c(C(=O)OCC2CCCO2)c2nc3ccccc3nc2n1C1CCCC1 (configuration not stated)	TROY NFkB inh 60.3
O=C(NC(=S)Nc1ccc(N2CCCCC2)cc1)c1ccc2c(c1)OCCO2	TWEAK-Fn14 inh 54.9, TROY NFkB inh 77.5
COC(=O)C(C(=O)OC)C(CC(=O)c1ccc(C)cc1)c1cc(OC)c(OC)c(OC)c1 (configuration not stated)	none
Cc1ccc(S(=O)(=O)Cn2nnnc2C(CC(C)C)N2CCC(C(N)=O)CC2)cc1 (configuration not stated)	none
O=C1C(C=NCc2ccco2)=C(O)c2ccccc21	TROY NFkB inh 59
O=C(Nc1cc(Sc2ccccn2)cc([N+](=O)[O-])c1)c1ccc(Cl)cc1	TWEAK-Fn14 inh 65
NC(=O)c1c(NC(=O)c2ccccc2)sc2c1CCC2	none
COc1cc(NC(=O)C2=C(N3CCOCC3)/C(=C\c3ccc(Cl)cc3Cl)CC2)cc(OC)c1OC	TWEAK-Fn14 inh 52, KKLEB tox -65
CC(=O)c1c(C)[nH]c(C(=O)Nc2cccc(C)n2)c1C	TWEAK-Fn14 inh 52.7
O=C(NCCCN1CCCC1=O)c1cccc(Oc2ccccc2)c1	none
Nc1ccc(C(=O)c2cccs2)cn1	none
Cc1cc(NC(=O)CSc2nnc(NCc3ccco3)s2)no1	none
COc1ccccc1NC(=O)C(=O)c1cn(CC(=O)N2CCCC2)c2ccccc12	none
Cc1ccc(-n2ncc(N(C)C)c(Cl)c2=O)cc1	TWEAK-Fn14 inh 55
Cc1cc2nc(-c3ccccc3)c(CC3CCCCC3)n2c(C)c1Br	none (no result: Peg3 prom inh, KKLEB tox, CF NFkB block)
CC(=O)N(C1CC(C)C(C#N)(C#N)C1(C#N)C#N)N(C)C (configuration not stated)	Peg3 prom inh 102, HIF-2a block 46
O=C(CSC1=N/C(=C/c2ccc(Cl)c(Cl)c2)C(=O)N1c1ccccc1F)NC1CC1	TWEAK-Fn14 inh 61.1
CN(C)c1ccc(/C=N\NC(=O)c2ccc(Cn3cc(Cl)cn3)cc2)cc1	none
Oc1ccc(N=Nc2ccccc2)o1	CF NFkB block 94.8
Cc1cc(C(=O)CCl)c(C)n1CCc1ccc(F)cc1	Peg3 prom inh 56.0
CCCCCO	none
O=C(Nc1ccc(S(=O)(=O)N2CCOCC2)cc1)c1ccccc1F	none
CNC(=O)c1ccccc1NC(=O)c1c(O)c2c([nH]c1=O)CCCC2	none
Cn1nccc1C(=O)Nc1cccc(C(F)(F)F)c1	none
CCn1c(C)nc2cc(C(=O)NNC(=S)Nc3ccccc3)ccc21	TWEAK-Fn14 inh 71, TROY NFkB inh 78
COc1ccc(CNC(=O)Nc2nc(C(N)CCc3ccccc3)cs2)cc1 (configuration not stated)	Peg3 prom inh 88
CC(=O)c1cccc(NC(=O)c2ccccc2N(C)S(=O)(=O)c2ccc(C)cc2)c1	none
Cc1cccc(C(=O)Oc2ccc(/C=N/NC(=O)c3ccc(O)cc3)cc2)c1	TROY NFkB inh 52
O=C(c1ccc(-c2nnc(-c3ccccc3)o2)cc1)N1CCCCCC1	TWEAK-Fn14 inh 57
COc1ccc(NC(=O)CSc2nc3nc(-c4cccs4)cc(C(F)(F)F)c3c(=O)[nH]2)c(OC)c1	none
Fc1ccc(-c2nc3c4ccccc4ccn3c2Cc2ccccc2)cc1	none
O=C(Nc1nnc(-c2cccs2)o1)c1cccc(C(F)(F)F)c1	TWEAK-Fn14 inh 101
N#CC(=C1C=C(Br)C(=NO)C=C1Cl)c1cccc2ccccc12	CF NFkB block 51
O=C(Nc1ccc2c(c1)OCCO2)C1CC(c2ccc(F)cc2)=NO1 (configuration not stated)	none
COCCN(C(=O)Cc1cccs1)C(C(=O)NCc1ccc(OC)cc1)c1ccc(OC)cc1 (configuration not stated)	none
NNc1nc(-c2ccccc2Cl)c2cc(Br)ccc2n1	TROY NFkB inh 87
COc1cc(OC)c(-c2nc(-c3ccncc3)no2)cc1OC	none
COc1ccc(S(=O)(=O)N(CCCN2CCOCC2)Cc2cccc3ccccc23)cc1	TWEAK-Fn14 inh 91.7 (no result: TROY NFkB inh)
Cn1cc([N+](=O)[O-])c(C(=O)Nc2ccc(C(=O)N3CCCCC3)cc2)n1	none
NC(CO)c1csc(NC(=O)Nc2ccccc2Cc2ccccc2)n1 (configuration not stated)	none
CC(C)C[C@H](NC(=O)c1[nH]cnc1C(=O)Nc1ccc(CNC(=O)OC(C)(C)C)cc1)C(=O)OCc1ccccc1	none
